# Laboratory results: PubChem BioAssay (NCI)
# Compounds without any hit were thinned out: in the full panel of roughly 79,000, 15% have a hit. Unmarked numbers belong to inactive results. The source made the active and inactive calls. Cut-off read from the data, not from the text of the source: active = growth inhibition above about 70%; inactive = the rest.
# Columns and labels:
# [1] = NCI Yeast Anticancer Drug Screen. Data for the rad52 strain (AID 147);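 note: 0% = growth of vehicle-treated control cultures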; settings: S. cerevisiae rad52 mutant growth inhibition, hits give high values
# Outline: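 Inhibition of yeast growth, referenced to vehicle controls, was the measured output for a strain with defective DNA damage repair.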
# [2] = NCI Yeast Anticancer Drug Screen. Data for the wt1 strain (AID 149);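 note: 0% = growth of vehicle-treated wt1 cultures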; settings: S. cerevisiae wt1 strain (SPY 50644) growth inhibition, hits give high values
# Outline: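 Using yeast strain wt1, compound-induced growth inhibition was determined against vehicle-treated cultures.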
# [3] = NCI Yeast Anticancer Drug Screen. Data for the rad50EPP+ strain (AID 151);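 note: 0% = growth of vehicle-treated control cultures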; settings: S. cerevisiae rad50 mutant strain, hits give high values
# Outline: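 Genetically defined yeast (rad50EPP+, DNA damage repair alteration) is grown with compound, and inhibition of growth is expressed relative to vehicle-treated controls.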
# [4] = NCI Yeast Anticancer Drug Screen. Data for the mgt1 strain (AID 153); settings: S. cerevisiae mgt1 mutant growth inhibition, hits give high values
# Outline: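 In the mgt1 strain, test compounds were added and growth inhibition was determined relative to vehicle-treated controls.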
# [5] = NCI Yeast Anticancer Drug Screen. Data for the rad50 strain (AID 155);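 note: 0% = growth of vehicle-only cultures of the same strain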; settings: S. cerevisiae rad50 strain growth inhibition, hits give high values
# Outline: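 Relative growth inhibition (compound vs vehicle) was measured in yeast with a defined repair-gene alteration.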
# [6] = NCI Yeast Anticancer Drug Screen. Data for the mec2-1 strain (AID 157); settings: S. cerevisiae mec2-1 strain, hits give high values
# Outline: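 Each compound was tested on mec2-1 yeast, a strain altered in DNA damage repair or cell cycle control. Growth inhibition is reported relative to vehicle.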
# [7] = NCI Yeast Anticancer Drug Screen. Data for the rad14 strain (AID 159);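 note: 0% = growth of vehicle-treated control cultures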; settings: S. cerevisiae rad14 strain growth inhibition, hits give high values
# Outline: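 Screen for anticancer potential: a yeast strain altered in DNA damage repair is grown with compound, and reduced growth is quantified against vehicle controls.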
# [8] = NCI Yeast Anticancer Drug Screen. Data for the sgs1 mgt1 strain (AID 161);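 note: 0% = growth of cultures given vehicle only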; settings: S. cerevisiae sgs1 mgt1 strain, hits give high values
# Outline: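 Inhibition of yeast growth, normalised to vehicle-treated controls, is reported for a strain bearing genetic alterations in DNA damage repair.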
# [9] = NCI Yeast Anticancer Drug Screen. Data for the CLN2oe strain (AID 163);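 note: 0% = growth of vehicle-only control cultures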; settings: S. cerevisiae CLN2oe strain, hits give high values
# Outline: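 First, the altered yeast strain was treated with each compound; second, its growth was measured; finally, inhibition was derived by comparison with vehicle controls.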
# [10] = NCI Yeast Anticancer Drug Screen. Data for the cln2 rad14 strain (AID 165);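 note: 0% = growth equal to vehicle treated cultures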; settings: S. cerevisiae cln2 rad14 strain, hits give high values
# Outline: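 Test compounds were added to cln2 rad14 yeast cultures; inhibition of growth was then determined by comparison with vehicle treatment.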
# [11] = NCI Yeast Anticancer Drug Screen. Data for the bub3 strain (AID 167); settings: S. cerevisiae bub3 mutant strain, hits give high values
# Outline: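 Screening used yeast with an engineered genetic alteration affecting cell cycle control. Compound-exposed cultures were compared with vehicle cultures, and reduced growth was taken as inhibition.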
# [12] = NCI Yeast Anticancer Drug Screen. Data for the wt2 strain (AID 169);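 note: 0% = growth of vehicle-treated yeast cultures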; settings: S. cerevisiae wt2 strain growth inhibition, hits give high values
# Outline: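 The panel's yeast strains carry defined changes in DNA repair or cell cycle genes. Each strain is grown with compound, and growth loss is scored relative to vehicle.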
# [13] = NCI Yeast Anticancer Drug Screen. Data for the mlh1 strain (AID 171);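 note: 0% = growth of vehicle-treated control cultures of the same strain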; settings: S. cerevisiae mlh1 strain growth inhibition, hits give high values
# Outline: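 Inhibition values reflect reduced yeast growth in the presence of compound, referenced to vehicle controls, using a strain chosen for its alteration in DNA repair or cell cycle control.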
# [14] = NCI Yeast Anticancer Drug Screen. Data for the sgs1 strain (AID 173);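 note: 0% = growth of vehicle-only control cultures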; settings: S. cerevisiae sgs1 mutant, hits give high values
# Outline: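 Vehicle-treated cultures served as reference for growth inhibition of a yeast strain altered in DNA damage repair or cell cycle control after compound exposure.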
# [15] = NCI Yeast Anticancer Drug Screen. Data for the mlh1 rad18 strain (AID 175); settings: S. cerevisiae mlh1 rad18 strain growth inhibition, hits give high values
# Outline: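 Inhibition values reflect reduced growth of mutant yeast versus vehicle-treated controls following compound exposure; the mutations affect DNA damage repair.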
# [16] = NCI Yeast Anticancer Drug Screen. Data for the rad18 strain (AID 177); settings: S. cerevisiae rad18 mutant growth inhibition, hits give high values
# Outline: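 Steps: expose repair-mutant yeast to compound; measure growth; express as inhibition relative to vehicle control.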
# [17] = at 5.0 µM (retest, dose inferred, filed as 0.5)
# [18] = at 50.0 µM (retest, dose inferred, filed as 5.0)
smiles,measurement,setting,value
CC1CCC2(NC1)OC1CC3C4CCC5CC(OC6OC(CO)C(OC7OC(CO)C(O)C(OC8OCC(O)C(O)C8O)C7OC7OC(CO)C(O)C(O)C7O)C(O)C6O)CCC5(C)C4CCC3(C)C1C2C (stereo unspecified),growth inhibition,[1]; at 1.2 µM,30%
same,growth inhibition,[1]; at 3.7 µM,8%
same,growth inhibition,[1]; at 11.0 µM,12%
same,growth inhibition,[1]; at 33.0 µM,0%
same,growth inhibition,[1]; at 100.0 µM,76% (active)
same,growth inhibition,[2]; at 1.2 µM,-6%
same,growth inhibition,[2]; at 3.7 µM,-15%
same,growth inhibition,[2]; at 11.0 µM,-18%
same,growth inhibition,[2]; at 33.0 µM,-17%
same,growth inhibition,[2]; at 100.0 µM,40%
same,growth inhibition,[3]; at 1.2 µM,21%
same,growth inhibition,[3]; at 3.7 µM,3%
same,growth inhibition,[3]; at 11.0 µM,8%
same,growth inhibition,[3]; at 33.0 µM,13%
same,growth inhibition,[3]; at 100.0 µM,27%
same,growth inhibition,[4]; at 1.2 µM,-2%
same,growth inhibition,[4]; at 3.7 µM,-10%
same,growth inhibition,[4]; at 11.0 µM,-11%
same,growth inhibition,[4]; at 33.0 µM,-11%
same,growth inhibition,[4]; at 100.0 µM,44%
same,growth inhibition,[5]; at 1.2 µM,-2%
same,growth inhibition,[5]; at 3.7 µM,-16%
same,growth inhibition,[5]; [17],1%
same,growth inhibition,[5]; at 11.0 µM,-14%
same,growth inhibition,[5]; at 33.0 µM,-6%
same,growth inhibition,[5]; [18],98% (active)
same,growth inhibition,[5]; at 50.0 µM,28.9%
same,growth inhibition,[5]; at 100.0 µM,62%
same,growth inhibition,[6]; at 1.2 µM,13%
same,growth inhibition,[6]; at 3.7 µM,-14%
same,growth inhibition,[6]; [17],13%
same,growth inhibition,[6]; at 11.0 µM,-15%
same,growth inhibition,[6]; at 33.0 µM,2%
same,growth inhibition,[6]; [18],97% (active)
same,growth inhibition,[6]; at 50.0 µM,6.1%
same,growth inhibition,[6]; at 100.0 µM,14%
same,growth inhibition,[7]; at 1.2 µM,18%
same,growth inhibition,[7]; at 3.7 µM,6%
same,growth inhibition,[7]; at 11.0 µM,-5%
same,growth inhibition,[7]; at 33.0 µM,-18%
same,growth inhibition,[7]; at 100.0 µM,77% (active)
same,growth inhibition,[8]; [17],1%
same,growth inhibition,[8]; [18],93% (active)
same,growth inhibition,[8]; at 50.0 µM,-24.1%
same,growth inhibition,[9]; at 1.2 µM,-15%
same,growth inhibition,[9]; at 3.7 µM,-14%
same,growth inhibition,[9]; at 11.0 µM,-10%
same,growth inhibition,[9]; at 33.0 µM,-4%
same,growth inhibition,[9]; at 100.0 µM,46%
same,growth inhibition,[10]; [17],-19%
same,growth inhibition,[10]; [18],68%
same,growth inhibition,[10]; at 50.0 µM,28.8%
same,growth inhibition,[11]; at 1.2 µM,0%
same,growth inhibition,[11]; at 3.7 µM,-19%
same,growth inhibition,[11]; [17],10%
same,growth inhibition,[11]; at 11.0 µM,-27%
same,growth inhibition,[11]; at 33.0 µM,-10%
same,growth inhibition,[11]; [18],74% (active)
same,growth inhibition,[11]; at 50.0 µM,11.1%
same,growth inhibition,[11]; at 100.0 µM,45%
same,growth inhibition,[12]; at 1.2 µM,-7%
same,growth inhibition,[12]; at 3.7 µM,-20%
same,growth inhibition,[12]; at 11.0 µM,-22%
same,growth inhibition,[12]; at 33.0 µM,-11%
same,growth inhibition,[12]; at 100.0 µM,99% (active)
same,growth inhibition,[13]; at 1.2 µM,-4%
same,growth inhibition,[13]; at 3.7 µM,-5%
same,growth inhibition,[13]; at 11.0 µM,-8%
same,growth inhibition,[13]; at 33.0 µM,-12%
same,growth inhibition,[13]; at 100.0 µM,90% (active)
same,growth inhibition,[14]; at 1.2 µM,2%
same,growth inhibition,[14]; at 3.7 µM,0%
same,growth inhibition,[14]; at 11.0 µM,2%
same,growth inhibition,[14]; at 33.0 µM,-4%
same,growth inhibition,[14]; at 100.0 µM,61%
same,growth inhibition,[15]; [17],59%
same,growth inhibition,[15]; [18],97% (active)
same,growth inhibition,[15]; at 50.0 µM,87.6% (active)
same,growth inhibition,[16]; at 1.2 µM,4%
same,growth inhibition,[16]; at 3.7 µM,-19%
same,growth inhibition,[16]; at 11.0 µM,-14%
same,growth inhibition,[16]; at 33.0 µM,-25%
same,growth inhibition,[16]; at 100.0 µM,61%
C[C@]12CCC(=O)C=C1CC[C@@H]1C2CC[C@@]2(C)C1CC[C@@H]2OC(=O)C12OC1CCC2=O (stereo partly specified),growth inhibition,[1]; at 1.2 µM,0%
same,growth inhibition,[1]; at 3.7 µM,23%
same,growth inhibition,[1]; at 11.0 µM,37%
same,growth inhibition,[1]; at 33.0 µM,83% (active)
same,growth inhibition,[1]; at 100.0 µM,96% (active)
same,growth inhibition,[2]; at 1.2 µM,-2%
same,growth inhibition,[2]; at 3.7 µM,-9%
same,growth inhibition,[2]; at 11.0 µM,8%
same,growth inhibition,[2]; at 33.0 µM,66%
same,growth inhibition,[2]; at 100.0 µM,96% (active)
same,growth inhibition,[3]; at 1.2 µM,9%
same,growth inhibition,[3]; at 3.7 µM,25%
same,growth inhibition,[3]; at 11.0 µM,69%
same,growth inhibition,[3]; at 33.0 µM,94% (active)
same,growth inhibition,[3]; at 100.0 µM,97% (active)
same,growth inhibition,[4]; at 1.2 µM,-8%
same,growth inhibition,[4]; at 3.7 µM,-11%
same,growth inhibition,[4]; at 11.0 µM,27%
same,growth inhibition,[4]; at 33.0 µM,92% (active)
same,growth inhibition,[4]; at 100.0 µM,97% (active)
same,growth inhibition,[5]; at 1.2 µM,-15%
same,growth inhibition,[5]; at 3.7 µM,-4%
same,growth inhibition,[5]; [17],-16%
same,growth inhibition,[5]; at 11.0 µM,29%
same,growth inhibition,[5]; at 33.0 µM,79% (active)
same,growth inhibition,[5]; [18],87% (active)
same,growth inhibition,[5]; at 50.0 µM,86.2% (active)
same,growth inhibition,[5]; at 100.0 µM,95% (active)
same,growth inhibition,[6]; at 1.2 µM,5%
same,growth inhibition,[6]; at 3.7 µM,14%
same,growth inhibition,[6]; [17],6%
same,growth inhibition,[6]; at 11.0 µM,33%
same,growth inhibition,[6]; at 33.0 µM,90% (active)
same,growth inhibition,[6]; [18],86% (active)
same,growth inhibition,[6]; at 50.0 µM,88.8% (active)
same,growth inhibition,[6]; at 100.0 µM,97% (active)
same,growth inhibition,[7]; at 1.2 µM,-9%
same,growth inhibition,[7]; at 3.7 µM,-11%
same,growth inhibition,[7]; at 11.0 µM,5%
same,growth inhibition,[7]; at 33.0 µM,75% (active)
same,growth inhibition,[7]; at 100.0 µM,96% (active)
same,growth inhibition,[8]; [17],8%
same,growth inhibition,[8]; [18],93% (active)
same,growth inhibition,[8]; at 50.0 µM,88.7% (active)
same,growth inhibition,[9]; at 1.2 µM,10%
same,growth inhibition,[9]; at 3.7 µM,12%
same,growth inhibition,[9]; at 11.0 µM,14%
same,growth inhibition,[9]; at 33.0 µM,39%
same,growth inhibition,[9]; at 100.0 µM,96% (active)
same,growth inhibition,[10]; [17],39%
same,growth inhibition,[10]; [18],67%
same,growth inhibition,[10]; at 50.0 µM,65.1%
same,growth inhibition,[11]; at 1.2 µM,1%
same,growth inhibition,[11]; at 3.7 µM,23%
same,growth inhibition,[11]; [17],27%
same,growth inhibition,[11]; at 11.0 µM,45%
same,growth inhibition,[11]; at 33.0 µM,79% (active)
same,growth inhibition,[11]; [18],96% (active)
same,growth inhibition,[11]; at 50.0 µM,84.5% (active)
same,growth inhibition,[11]; at 100.0 µM,96% (active)
same,growth inhibition,[12]; at 1.2 µM,-3%
same,growth inhibition,[12]; at 3.7 µM,9%
same,growth inhibition,[12]; at 11.0 µM,36%
same,growth inhibition,[12]; at 33.0 µM,91% (active)
same,growth inhibition,[12]; at 100.0 µM,96% (active)
same,growth inhibition,[13]; at 1.2 µM,19%
same,growth inhibition,[13]; at 3.7 µM,17%
same,growth inhibition,[13]; at 11.0 µM,51%
same,growth inhibition,[13]; at 33.0 µM,94% (active)
same,growth inhibition,[13]; at 100.0 µM,97% (active)
same,growth inhibition,[14]; at 1.2 µM,18%
same,growth inhibition,[14]; at 3.7 µM,24%
same,growth inhibition,[14]; at 11.0 µM,57%
same,growth inhibition,[14]; at 33.0 µM,95% (active)
same,growth inhibition,[14]; at 100.0 µM,96% (active)
same,growth inhibition,[15]; [17],-21%
same,growth inhibition,[15]; [18],92% (active)
same,growth inhibition,[15]; at 50.0 µM,85.4% (active)
same,growth inhibition,[16]; at 1.2 µM,9%
same,growth inhibition,[16]; at 3.7 µM,14%
same,growth inhibition,[16]; at 11.0 µM,39%
same,growth inhibition,[16]; at 33.0 µM,83% (active)
same,growth inhibition,[16]; at 100.0 µM,97% (active)
